Screening results from PubChem.
KDM4E inh: qHTS Assay for Inhibitors of Human Jumonji Domain Containing 2E (JMJD2E); JMJD2E catalytic domain, FDH-coupled NADH fluorescence (FDH is formaldehyde dehydrogenase); Potency, µM (highest dose often 57.1 µM), inactives show at the highest dose activity change, negative = inhibition, actives largely listed as inhibitors; 230,000 compounds, 1.6% hits; AID 2147, 2009; active = well fitted inhibition curve with a large enough effect, not every such curve was filed as active; inconclusive = small, poorly fitted or top-dose-only effect, or another doubt; inactive = no such curve, though single readings can be large or run the other way;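 also: potency is read from the fitted curve at half-maximal effect; 0% = wells with enzyme and -100% = buffer wells without enzyme; nearly all actives have a fitted effect of over 50% in size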
L3MBTL1 inh: qHTS Assay for the Inhibitors of L3MBTL1. Lethal(3)malignant brain tumor-like protein 1 (Homo sapiens), Q9Y468. AlphaScreen L3MBTL1–H3K9me1 peptide binding. Potency, µM (top dose mostly 57.1 µM), inactives show at the top dose activity, negative = inhibition, most hits filed as inhibitors. 230,000 compounds, 0.66% hits; also: potency is read from the fitted curve at half-maximal effect; % is scaled to controls: 0 for no effect and ±100 for the full control effect; nearly all actives have a fitted effect of over 60% in size
Target sequence (Q9Y468 whole entry, looked up): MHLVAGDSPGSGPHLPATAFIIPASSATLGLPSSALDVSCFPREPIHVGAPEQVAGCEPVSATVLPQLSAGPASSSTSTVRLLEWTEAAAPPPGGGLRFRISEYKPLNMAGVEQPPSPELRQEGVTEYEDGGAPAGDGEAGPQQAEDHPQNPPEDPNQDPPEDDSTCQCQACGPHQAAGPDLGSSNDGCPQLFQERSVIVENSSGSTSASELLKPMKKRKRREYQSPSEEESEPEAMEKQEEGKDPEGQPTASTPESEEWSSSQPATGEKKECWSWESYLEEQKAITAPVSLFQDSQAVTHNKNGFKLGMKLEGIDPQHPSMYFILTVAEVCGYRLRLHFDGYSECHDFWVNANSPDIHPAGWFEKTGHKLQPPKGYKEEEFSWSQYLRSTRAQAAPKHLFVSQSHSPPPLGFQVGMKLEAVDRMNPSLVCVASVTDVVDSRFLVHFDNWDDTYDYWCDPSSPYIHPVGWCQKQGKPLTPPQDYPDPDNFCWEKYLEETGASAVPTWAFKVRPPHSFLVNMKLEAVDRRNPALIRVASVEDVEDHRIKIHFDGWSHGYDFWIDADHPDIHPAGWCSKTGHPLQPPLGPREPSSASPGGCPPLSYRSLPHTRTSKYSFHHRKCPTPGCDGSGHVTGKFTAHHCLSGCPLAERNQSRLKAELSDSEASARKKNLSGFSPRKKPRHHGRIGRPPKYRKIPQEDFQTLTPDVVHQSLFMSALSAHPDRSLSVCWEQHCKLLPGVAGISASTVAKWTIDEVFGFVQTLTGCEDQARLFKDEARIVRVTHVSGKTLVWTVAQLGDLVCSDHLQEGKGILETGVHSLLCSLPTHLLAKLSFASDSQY
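Read-out is AlphaScreen signal from streptavidin donor and nickel chelate acceptor beads (10 ug/mL final each) bridging L3MBTL1 (50 nM) and biotinylated K9-monomethylated H3(1-15) peptide (75 nM), after 30 min compound exposure at room temperature.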
BAZ2B block: qHTS Assay for Inhibitors of BAZ2B | Bromodomain adjacent to zinc finger domain protein 2B (Homo sapiens), Q9UIF8 | AlphaScreen BAZ2B-H3K14Ac peptide displacement | Potency, µM (series often up to 114 µM), for the others: at the highest dose activity change, negative = inhibition, actives largely listed as inhibitors | 360,000 compounds, 4.4% hits; also: potency is read from the fitted curve at half-maximal effect; % is scaled to controls: 0 for no effect and ±100 for the full control effect; nearly all actives have a fitted effect of over 60% in size
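Multi-concentration screen (max 110 uM) measuring displacement of acetylated histone H3 peptide from BAZ2B by AlphaScreen, using 50 nM protein, 50 nM peptide and 10 ug/mL streptavidin donor plus Ni-chelate acceptor beads.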
HP1b binding inh: HTS for Inhibitors of HP1-beta Chromodomain Interactions with Methylated Histone Tails | Chromobox protein homolog 1 (Homo sapiens), P83916 | AlphaScreen HP1-beta / biotin-H3K9me3 peptide binding | Potency, µM (series often up to 114 µM), without a hit: at the highest dose activity change, negative = inhibition, actives largely listed as inhibitors | 390,000 compounds, 0.56% hits | AID 540317, 2011; also: potency is read from the fitted curve at half-maximal effect; nearly all actives have a fitted effect of over 70% in size
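AlphaScreen: HP1-beta (50 nM) preformed 30 min with biotin-H3(1-18)K9me3 peptide (50 nM) in PBS pH 7.4, 0.01% Tween-20. Compound added for 30 min at RT, then streptavidin donor/nickel chelate acceptor beads (10 ug/mL) for 30 min.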
JMJD2A Tudor: qHTS Assay for Inhibitors of JMJD2A-Tudor Domain; AlphaScreen JMJD2A-Tudor / H3K4me3 peptide binding; Potency, µM (highest dose often 114 µM), for the others: at the highest dose activity change, negative = inhibition, most hits filed as inhibitors; 390,000 compounds, 4.4% hits; AID 504339, 2011; also: potency is read from the fitted curve at half-maximal effect; % is scaled to controls: 0 for no effect and ±100 for the full control effect; nearly all actives have a fitted effect of over 50% in size
PI5P4Ka inh: qHTS for Inhibitors of phosphatidylinositol 5-phosphate 4-kinase (PI5P4K); PI5P4Kalpha enzyme, ADP-Glo luminescence, 60 min; hits give low values; max response, %; 330,000 compounds, 1.2% hits; active = max response of -50% or lower; inconclusive = between -30% and -50%; inactive = -30% or higher; also: value at the top dose of about 77 µM; % is scaled to controls: 0 for no effect and ±100 for the full control effect
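Single end-point luminescence (ADP-Glo) quantified ADP from PI5P4Kalpha turnover; ATP 5 microM final, 1 h at RT, 0.1% CHAPS and 0.28 mM EGTA in HEPES pH 7.4.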
The depositor's hits bear a star; u = inconclusive; x = no result given; ! = not active in a repeat; [ ] = remark or other dose. Compounds with a hit are over-represented: about 5.7% of the library has one in this group of screens. Unless noted, calls follow the shape of the dose curve; as a rule, active = well fitted inhibition curve with a large enough effect; inconclusive = small, poorly fitted or top-dose-only effect; inactive = no such curve, though single readings can be large or run the other way.

SMILES	KDM4E inh	L3MBTL1 inh	BAZ2B block	HP1b binding inh	JMJD2A Tudor	PI5P4Ka inh
O=C(OCC1CCCO1)c1ccc2c(c1)N(Cc1ccccc1F)C(=O)c1ccccc1S2(=O)=O (centres undefined)	x	x	-2%	29%	-19%	x
Cc1c(Cl)cccc1NC(=O)CNC(=O)Cc1c[nH]c2ccccc12	x	-6%	-3%	16%	-6%	-4
COC(=O)C1=C(C(=O)OC)[C@@H]2N(C)c3ccc(OC)cc3[C@@]23C[C@@H](C(=O)OC)N(C(=O)c2cccs2)C3=N1	14%[11.4 µM]	-5%	50µM*	u	u	2
COc1ccc(OC)c(C2C(C(=O)c3sc(C)nc3C)=C(O)C(=O)N2CCN2CCOCC2)c1 (centres undefined)	-16%	1%	2%	39%	-10%	1
Clc1cccc(OCCCCN2CCCCC2)c1	x	-2%	56µM*	u	22µM*	4
CC(C)=CCc1c2c(c3occ(-c4ccc(O)c(O)c4)c(=O)c3c1O)C=CC(C)(C)O2	u	x	x	u	22µM*	64
CC(C)CC(NC(=O)C1CCC(C)CC1)C(=O)OCC(=O)c1ccc(Cl)cc1 (centres undefined)	x	x	7%	25%	-3%	x
O=[N+]([O-])c1cc2oc3c(c2c(C=NCc2ccncc2)c1O)CCCC3	28µM*	u	35µM*	u	56µM*	-81*
Cc1ccc(S(=O)(=O)NC2OC(=O)C(Cl)=C2Cl)cc1 (centres undefined)	-7%	x	79µM*	27%	-9%	-6
O=C(CSc1n[nH]c(=O)[nH]c1=O)Nc1ccc2c(c1)C(=O)c1ccccc1C2=O	-15%	28µM*	50µM*	11µM*	u	-59*
Cc1ccc(S(=O)(=O)N(C)C)cc1NC(=O)COC(=O)C1CCCC1	x	1%	-3%	20%	20µM*	0
COc1ccc(F)cc1-c1cc(NC=O)c2ncc(-c3cccc(C(=O)N(C)C)c3)n2c1	x	x	x	x	x	-51*
CCN(CC)S(=O)(=O)c1cc([N+](=O)[O-])ccc1NNC(=O)Nc1ccc(Cl)c(Cl)c1	-17%	x	32µM*	-3%	-35%	-4
CC(C)CS(=O)(=O)C1=NSC2=NC(=O)/C(=C\c3ccc(OC(=O)c4ccco4)cc3)C(=N)N21	x	x	u	2%	-36%	-86*
Cc1cccc(-c2nc(S(=O)(=O)c3ccccc3)c(N3CCOCC3)o2)c1	x	x	-35%	6%[57 µM]	-30%	4
CN(/N=C/c1cc(Cl)cc(Cl)c1O)C(=S)NC(C)(C)C	32µM*	-2%	-18%	52%	-10%	10
COc1ccc(C2CC(=O)c3cc(-c4nc(-c5cccc([N+](=O)[O-])c5)cs4)c(=O)n(-c4ccccc4C)c3C2)cc1 (centres undefined)	x	x	u	24%	-16%	x
Cc1ccc(N2C(=O)C3C4C=CC(CNC(=S)N5CCN(c6cccc(C)c6)C(C)C5)(O4)C3C2=O)cc1 (centres undefined)	6%	x	-2%	25µM*	18µM*	-4
CCOc1ccccc1NC(=O)CSc1ncc2c(n1)-c1ccccc1N(CC)S2(=O)=O	x	x	0%	28%	-2%	x
COC(=O)C1=C(C)N(CCCC(=O)O)C(=O)NC1c1ccc(Br)cc1 (centres undefined)	x	20%	-4%	14%	-18%	-99*
N=C1/C(=C/c2ccc(-c3cccc(C(=O)O)c3)o2)C(=O)N=C2SC=C(c3ccccc3)N12	u	x	13µM*	u	22µM*	-83*
C=CCn1c(-c2cnn(-c3ccccc3)c2N)n[nH]c1=S	0%	1%	-21%	6%	4µM*	7
COc1ccccc1N1C(=O)c2cccc3c(N(C)CCO)ccc(c23)C1=O	x	-3%	4%	61%	12%	-4
CCc1c(C)sc2c1CCN(C(=O)Nc1ccc(F)c(Cl)c1)C2c1ccc(F)cc1 (centres undefined)	x	x	-21%	18%	-4%	x
Cc1ccc(C)c(OCCOCCN2CCOCC2)c1	-5%	x	-25%	21%	-6%	x
CCOc1ccccc1C1CC(=O)Oc2c1c(=O)n(C)c1ccccc21 (centres undefined)	x	x	-15%	25%	5%	x
COC(=O)C1C(O)=C(C(C)=Nc2cccc3ccccc23)C(=O)CC1(C)C (centres undefined)	u	-17%	-32%	-5%	79µM*	2
